# Data taken from PubChem BioAssay (Tox21).
# Several values for one entry are separate records, joined by “and”; a condition that tells them apart may be missing. Identical values can stand only once. Results filed as inconclusive are left out. Where a call stands in place of a potency, no number is given. Some structures have more than one record in an assay (separate samples or runs), and their calls can disagree. Activity calls are given as the source filed them. Unless noted, calls follow the shape of the dose curve; as a rule, active = well fitted curve in the direction sought with a large enough effect in the repeat runs; inconclusive = weak or mixed curves; inactive = no such curve, though single readings can be large; an effect the other way counts as inactive or inconclusive.
# Legend:
# [1] = Human pregnane X receptor (PXR) small molecule agonists, qHTS cell viability counter screen (AID 1346977); also: nearly all actives have a fitted effect of over 50% in size; also: potency is read from the fitted curve at half-maximal effect
# Summary of the method: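 Tox21 qHTS format; PXR-Luc HepG2, 2,000/well, charcoal-stripped FBS 5%. Cpd exposure 24hr. Read: CellTiter-Fluor fluorescence, multiplexed with luciferase.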
# [2] = Caspase-3/7 induction in HepG2 cells by small molecules, qHTS assay (AID 1346978); also: nearly all actives have a fitted effect of over 15% in size; also: potency is read from the fitted curve at half-maximal effect
# Summary of the method: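 Wild-type HepG2 cells (2,000/well) were settled 5 h at 37 C, 5% CO2, then exposed to compounds in DMSO for 17 h. Caspase-3/7 activity was read by luminescence 30 min after adding Caspase-Glo 3/7 reagent at room temperature.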
# [3] = Caspase-3/7 induction in CHO-K1 cells by small molecules, qHTS cell viability counter screen (AID 1346979); also: nearly all actives have a fitted effect of over 35% in size; also: potency is read from the fitted curve at half-maximal effect
# Summary of the method: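 CellTiter-Fluor viability check, qHTS format: wild-type CHO-K1, 16hr compound treatment, 1hr reagent incubation, fluorescence read.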
# [4] = Caspase-3/7 induction in HepG2 cells by small molecules, qHTS cell viability counter screen (AID 1346981); also: nearly all actives have a fitted effect of over 30% in size; also: potency is read from the fitted curve at half-maximal effect
# Summary of the method: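 Counter screen for cytotoxicity: HepG2 exposed 16 hr to compounds, then CellTiter-Fluor viability signal (fluorescence, 1 hr reagent incubation).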
# [5] = target: Nuclear receptor subfamily 1 group I member 2 (Rattus norvegicus) (UniProt Q9R1A7); assay: Rat pregnane X receptor (rPXR) activation by small molecules, qHTS assay (AID 1346983); details: rPXR luciferase reporter cells, One-Glo luminescence, 24 h; max activation: stronger effect = higher value; also: nearly all actives have a fitted effect of over 20% in size; also: potency is read from the fitted curve at half-maximal effect
# Summary of the method: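 Cell-based rPXR luciferase reporter assay, 2,000 cells per well, rested 5hr at 37 C before compound addition in DMSO, then 24 hr at 37 C. One-Glo reagent was added and luminescence read after 30 min at room temperature.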
# [6] = target: Acetylcholinesterase (Homo sapiens) (UniProt P22303); assay: Acetylcholinesterase (AChE) small molecule antagonists: colormetric cell-based qHTS assay (AID 1347395; calls by dose curve; also: nearly all actives have a fitted effect of over 30% in size; also: potency is read from the fitted curve at half-maximal effect)
# Summary of the method: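 AChE inhibition read colorimetrically via DTNB–thiocholine in SH-SY5Y cells. Compound 30 min, substrate 90 min, both 37 C.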
# [7] = target: Nuclear receptor subfamily 1 group I member 2 (Homo sapiens) (UniProt O75469); assay: Human pregnane X receptor (PXR) small molecule agonists, qHTS assay (AID 1346982); also: nearly all actives have a fitted effect of over 35% in size; also: potency is read from the fitted curve at half-maximal effect
# Summary of the method: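 Luminescence (ONE-Glo, 30 min RT) after 24 hr compound exposure of PXR-Luc HepG2 cells; cells rested 5 hr post-plating in 5% charcoal-stripped FBS medium.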
# [8] = Caspase-3/7 induction in CHO-K1 cells by small molecules, qHTS assay (AID 1346980); also: nearly all actives have a fitted effect of over 15% in size
# Summary of the method: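 Wild-type cells were seeded at 1,500 per well and settled 5 hr at 37 C, 5% CO2, then exposed to DMSO-dissolved compounds for 17 hr. Caspase-Glo 3/7 reagent was added, and luminescence was read after 30min at room temperature.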
# [9] = target: Nuclear receptor subfamily 1 group I member 2 (Homo sapiens) (UniProt O75469); assay: CYP3A4 induction through human pregnane X receptor (PXR) by small molecules, qHTS assay (AID 1346984); also: nearly all actives have a fitted effect of over 40% in size
# Summary of the method: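 DPX-2 reporter cells; 24h cpd, 37C; Luciferin-IPA 3uM final x3h; One-Glo 30 min RT; lumi read.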
# [10] = target: Nuclear receptor subfamily 1 group I member 2 (Homo sapiens) (UniProt O75469); assay: Human pregnane X receptor (PXR) activation by small molecules, qHTS assay (AID 1346985); also: nearly all actives have a fitted effect of over 40% in size; also: potency is read from the fitted curve at half-maximal effect
# Summary of the method: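 DPX-2 cells (HepG2 co-transfected with a PXR response element and a CYP3A4-promoter luciferase construct) were seeded at 2,000 per well, rested 5 hr at 37C, then exposed to DMSO-dissolved compounds for 24 hr. Activation was read as luciferase luminescence.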
# Sequence of Nuclear receptor subfamily 1 group I member 2 (Rattus norvegicus) (Q9R1A7 whole entry, looked up): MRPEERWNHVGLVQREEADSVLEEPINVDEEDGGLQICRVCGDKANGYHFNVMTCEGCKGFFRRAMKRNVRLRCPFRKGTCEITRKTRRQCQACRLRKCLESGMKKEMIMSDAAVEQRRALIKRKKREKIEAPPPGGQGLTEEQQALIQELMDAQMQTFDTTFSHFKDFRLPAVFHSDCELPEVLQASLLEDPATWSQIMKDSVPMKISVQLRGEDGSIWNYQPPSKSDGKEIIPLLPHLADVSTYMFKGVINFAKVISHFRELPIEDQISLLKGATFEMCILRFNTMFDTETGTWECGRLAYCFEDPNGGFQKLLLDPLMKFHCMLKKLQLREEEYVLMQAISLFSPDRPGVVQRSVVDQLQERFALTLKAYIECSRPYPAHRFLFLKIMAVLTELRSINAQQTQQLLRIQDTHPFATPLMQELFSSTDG
# Sequence of Acetylcholinesterase (Homo sapiens) (P22303 whole entry, looked up): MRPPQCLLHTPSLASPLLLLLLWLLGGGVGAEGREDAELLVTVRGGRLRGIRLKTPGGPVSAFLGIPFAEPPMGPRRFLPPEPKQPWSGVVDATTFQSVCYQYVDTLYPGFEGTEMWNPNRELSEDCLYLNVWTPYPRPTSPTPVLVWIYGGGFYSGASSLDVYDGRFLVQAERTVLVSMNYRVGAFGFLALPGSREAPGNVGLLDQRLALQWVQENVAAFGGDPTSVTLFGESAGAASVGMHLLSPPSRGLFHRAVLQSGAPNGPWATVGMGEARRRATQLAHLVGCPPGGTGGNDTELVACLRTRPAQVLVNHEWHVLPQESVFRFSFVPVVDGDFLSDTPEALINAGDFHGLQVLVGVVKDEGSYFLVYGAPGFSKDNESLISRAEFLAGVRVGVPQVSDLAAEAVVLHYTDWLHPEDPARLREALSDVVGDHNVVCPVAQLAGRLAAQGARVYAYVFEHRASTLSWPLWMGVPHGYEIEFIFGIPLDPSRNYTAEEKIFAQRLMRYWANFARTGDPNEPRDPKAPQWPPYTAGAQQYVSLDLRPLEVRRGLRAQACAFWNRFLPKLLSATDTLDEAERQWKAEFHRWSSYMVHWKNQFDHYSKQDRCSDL
# Sequence of Nuclear receptor subfamily 1 group I member 2 (Homo sapiens) (O75469 whole entry, looked up): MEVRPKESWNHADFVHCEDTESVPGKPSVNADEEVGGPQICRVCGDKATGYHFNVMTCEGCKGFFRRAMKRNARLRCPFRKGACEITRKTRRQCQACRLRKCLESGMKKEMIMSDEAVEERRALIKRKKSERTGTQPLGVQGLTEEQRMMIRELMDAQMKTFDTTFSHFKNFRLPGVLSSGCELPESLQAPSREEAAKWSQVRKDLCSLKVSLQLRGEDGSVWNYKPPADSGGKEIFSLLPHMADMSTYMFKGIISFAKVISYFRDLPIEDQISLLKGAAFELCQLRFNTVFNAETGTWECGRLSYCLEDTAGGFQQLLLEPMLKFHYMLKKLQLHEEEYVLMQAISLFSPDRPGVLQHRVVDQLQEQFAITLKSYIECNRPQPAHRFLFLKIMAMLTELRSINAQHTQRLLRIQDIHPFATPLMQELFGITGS
structure (smiles),measurement,setting,value
C[C@]12C/C(=C/O)C(=O)C[C@@H]1CC[C@@H]1[C@@H]2CC[C@@]2(C)[C@H]1CC[C@]2(C)O,Potency,[1],inactive
same,Potency,[2],inactive
same,Potency,[3],43.7 µM (active)
same,Potency,[4],inactive
same,max activation,[5],1.42% (inactive)
same,Potency,[6],inactive
Nc1cc(Cl)ccc1Cl,Potency,[1],inactive
same,Potency,[2],inactive
same,Potency,[3],inactive
same,Potency,[4],inactive
same,Potency,[7],inactive
same,Potency,[6],inactive
CNC(=O)CSP(=O)(OC)OC,Potency,[1],inactive
same,Potency,[2],inactive
same,Potency,[8],inactive
same,Potency,[4],inactive
same,Potency,[7],inactive
COc1ccc2c3c1O[C@H]1[C@H](O)CC[C@H]4[C@@H](C2)N(C)CC[C@@]341,Potency,[1],inactive
same,Potency,[2],inactive
same,Potency,[3],inactive
same,Potency,[8],inactive
same,Potency,[6],inactive
Cc1c([N+](=O)[O-])cc2c(c1[N+](=O)[O-])C(C)(C)CC2(C)C,Potency,[1],inactive
same,Potency,[2],inactive
same,Potency,[3],inactive
same,Potency,[4],inactive
same,Potency,[7],54.5 µM (active)
same,Potency,[6],inactive
Cc1ccc(C)c2ccccc12,Potency,[1],inactive
same,Potency,[2],inactive
same,Potency,[3],inactive
same,Potency,[4],inactive
same,Potency,[7],inactive
same,Potency,[6],inactive
NC(=O)C(Cl)Cl,Potency,[1],inactive
same,Potency,[2],inactive
same,Potency,[3],inactive
same,Potency,[4],inactive
same,Potency,[7],inactive
same,Potency,[6],inactive
CC(C)N(C(=O)CCl)c1ccccc1,Potency,[1],27.3 µM (active)
same,Potency,[2],inactive
same,Potency,[3],24.3 µM (active) and 27.3 µM (active)
same,Potency,[4],54.5 µM (active)
same,Potency,[7],48.6 µM (active) and inactive
same,Potency,[6],63.3 µM (active)
O=C(NC(=O)c1ccccc1Cl)Nc1ccc(OC(F)(F)F)cc1,Potency,[1],inactive
same,Potency,[2],inactive
same,Potency,[3],inactive
same,Potency,[8],inactive
same,Potency,[6],inactive
N#CSCc1ccccc1,Potency,[1],inactive
same,Potency,[2],inactive
same,Potency,[3],inactive
same,Potency,[4],inactive
same,Potency,[7],43.5 µM (active)
same,Potency,[6],inactive
[O-][Cl+3]([O-])([O-])O,Potency,[1],inactive
same,Potency,[2],inactive
same,Potency,[3],inactive
same,Potency,[4],inactive
same,Potency,[7],inactive
same,Potency,[6],inactive
CN1C(=O)[C@@H](NC(=O)c2cc3ccccc3[nH]2)N=C(c2ccccc2)c2ccccc21,Potency,[1],inactive
same,Potency,[2],inactive
same,Potency,[3],inactive
same,Potency,[4],inactive
same,Potency,[7],inactive
same,max activation,[5],-0.0388% (inactive)
same,Potency,[9],inactive
same,Potency,[10],inactive
same,Potency,[6],inactive
O=[N+]([O-])c1cc(C(F)(F)F)c(Cl)c([N+](=O)[O-])c1Nc1ncc(C(F)(F)F)cc1Cl,Potency,[1],17.2 µM (active)
same,Potency,[2],inactive
same,Potency,[3],5.45 µM (active)
same,Potency,[4],54.5 µM (active)
same,Potency,[7],8.63 µM (active)
same,Potency,[6],inactive
c1ccc2nc(N3CCNCC3)ccc2c1,Potency,[1],inactive
same,Potency,[2],inactive
same,Potency,[3],inactive
same,Potency,[4],inactive
same,Potency,[7],inactive
same,Potency,[6],inactive
CC(C)Br,Potency,[1],inactive
same,Potency,[2],inactive
same,Potency,[3],inactive
same,Potency,[4],inactive
same,Potency,[7],inactive
same,Potency,[6],inactive
CC1CCCC1,Potency,[1],inactive
same,Potency,[2],inactive
same,Potency,[3],inactive
same,Potency,[4],inactive
same,Potency,[7],inactive
same,Potency,[6],inactive
CN(C)c1ccc(N)cc1,Potency,[1],42.2 µM (active)
same,Potency,[2],inactive
same,Potency,[3],42.2 µM (active)
same,Potency,[4],47.4 µM (active)
same,Potency,[7],8.42 µM (active)
same,Potency,[6],12.3 µM (active)
O=C1C2(Cl)C3(Cl)C4(Cl)C(Cl)(Cl)C5(Cl)C3(Cl)C1(Cl)C5(Cl)C24Cl (stereo not given),Potency,[1],42.6 µM (active)
same,Potency,[2],30.1 µM (active) and 65.7 µM (active)
same,Potency,[3],37.9 µM (active) and 46.5 µM (active)
same,Potency,[4],60.1 µM (active)
same,Potency,[7],10.7 µM (active) and 10.4 µM (active)
same,Potency,[6],inactive
CCC[CH2][Sn]([CH2]CCC)([CH2]CCC)[O][Sn]([CH2]CCC)([CH2]CCC)[CH2]CCC,Potency,[1],0.533 µM (active)
same,Potency,[2],2.38 µM (active)
same,Potency,[3],0.336 µM (active)
same,Potency,[4],1.34 µM (active)
same,Potency,[7],0.238 µM (active)
same,"activity, negative = inhibition",[6],-0.727% [at 10.5 µM] (inactive)
CC1CN1 (stereo not given),Potency,[1],inactive
same,Potency,[2],inactive
same,Potency,[3],inactive
same,Potency,[7],inactive
same,Potency,[6],inactive
CCC[CH2][Sn]([CH2]CCC)([O]C(C)=O)[O]C(C)=O,Potency,[1],27.6 µM (active)
same,Potency,[2],inactive
same,Potency,[8],inactive
same,Potency,[4],49 µM (active)
same,Potency,[7],7.77 µM (active)
same,Potency,[6],inactive
Clc1ccc(C2(Cn3cncn3)OCCO2)c(Cl)c1,Potency,[1],inactive
same,Potency,[2],inactive
same,Potency,[3],inactive
same,max activation,[5],-0.146% (inactive)
same,Potency,[9],inactive
same,Potency,[10],inactive
[Cl-].[Cl-].[Sn+2],Potency,[1],inactive
same,Potency,[2],inactive
same,Potency,[3],inactive
same,Potency,[4],inactive
CCC1COC(Cn2cncn2)(c2ccc(Cl)cc2Cl)O1 (stereo not given),Potency,[1],inactive
same,Potency,[2],inactive
same,Potency,[8],inactive
same,Potency,[4],inactive
same,Potency,[7],19.3 µM (active)
same,Potency,[6],inactive
CC(=O)[O-].CC(=O)[O-].O.O.[Zn+2],Potency,[1],inactive
same,Potency,[2],inactive
same,Potency,[8],inactive
same,Potency,[4],inactive
CC(=O)[O-].CC(=O)[O-].CC(=O)[O-].[Cr+3],Potency,[1],inactive
same,Potency,[2],inactive
same,Potency,[8],inactive
O=c1[nH]c(Cl)c(Cl)cc1Cl,Potency,[1],inactive
same,Potency,[2],inactive
same,Potency,[3],inactive
same,Potency,[8],inactive
same,Potency,[6],inactive
CC(Cc1ccc(O)cc1)NCC(O)c1cc(O)cc(O)c1 (stereo not given),Potency,[1],inactive
same,Potency,[2],inactive
same,Potency,[3],inactive
same,Potency,[4],inactive
same,Potency,[7],inactive
same,max activation,[5],-1.7% (inactive)
same,Potency,[9],inactive
same,Potency,[10],inactive
CSC(C)(C)/C=N/O,Potency,[1],inactive
same,Potency,[2],inactive
same,Potency,[3],inactive
same,Potency,[4],inactive
same,Potency,[7],inactive
same,Potency,[6],inactive
CCC(OC(C)=O)C(CC(C)NC)(c1ccccc1)c1ccccc1 (stereo not given),Potency,[1],27.5 µM (active)
same,Potency,[2],69.2 µM (active)
same,Potency,[3],69.2 µM (active)
same,Potency,[4],69.2 µM (active)
same,Potency,[6],inactive
COc1cnc(OC)n2nc(NS(=O)(=O)c3c(OCC(F)F)cccc3C(F)(F)F)nc12,Potency,[1],inactive
same,Potency,[2],inactive
same,Potency,[3],inactive
same,Potency,[4],inactive
same,Potency,[7],inactive
same,Potency,[6],inactive
CC(Cl)CCl (stereo not given),Potency,[1],inactive
same,Potency,[2],inactive
same,Potency,[3],inactive
same,Potency,[7],inactive
same,Potency,[6],inactive
O=c1[nH]c2cc(Cl)ccc2n1C1CCNCC1,Potency,[1],inactive
same,Potency,[2],inactive
same,Potency,[3],inactive
same,Potency,[4],inactive
same,Potency,[7],inactive
same,Potency,[6],inactive
N#CC(C#N)=NNc1cccc(Cl)c1,Potency,[1],3.86 µM (active)
same,Potency,[2],inactive
same,Potency,[3],3.86 µM (active)
same,Potency,[4],24.3 µM (active)
same,Potency,[7],inactive
same,Potency,[6],inactive
S=C=Nc1ccccc1,Potency,[1],inactive
same,Potency,[2],inactive
same,Potency,[3],inactive
same,Potency,[4],inactive
same,Potency,[7],63.1 µM (active)
same,Potency,[6],inactive
N#CCCl,Potency,[1],inactive
same,Potency,[2],inactive
same,Potency,[3],inactive
same,Potency,[4],inactive
same,Potency,[7],inactive
same,Potency,[6],inactive
C=C(C)C(=O)[O][Sn]([CH2]CCC)([CH2]CCC)[CH2]CCC,Potency,[1],0.306 µM (active)
same,Potency,[2],2.17 µM (active)
same,Potency,[3],0.306 µM (active)
same,Potency,[7],0.193 µM (active)
same,Potency,[6],inactive
CC(=O)O.CC(=O)O.CC(=O)O.CC(=O)O.CC(=O)O.CC(=O)O.CC(=O)O.O.O.[Cr].[Cr].[Cr],Potency,[1],inactive
same,Potency,[2],inactive
same,Potency,[3],inactive
same,Potency,[4],inactive
CCCCC(CC)COC(=O)c1ccccc1C(=O)OCC(CC)CCCC (stereo not given),Potency,[1],inactive
same,Potency,[2],inactive
same,Potency,[3],inactive
same,Potency,[4],inactive
same,Potency,[7],6.86 µM (active)
same,Potency,[6],inactive
CC[C@]1(O)CC[C@H]2[C@@H]3CCC4=CCCC[C@@H]4[C@H]3CC[C@@]21C,Potency,[5],14.1 µM (active)
same,Potency,[9],inactive
same,Potency,[10],8.91 µM (active)
